This is one part of a sample in which hits are shown more often than they occur.
GLP1R cytotox = qHTS of GLP-1 Receptor Inverse Agonists: Cytotox Screen. HEK293 cAMP-luciferase reporter cells, luminescence, 24 h. actives 0.13% (n = 410,000). Potency, µM (highest dose often 38.3 µM), inactives show at the top dose activity change, negative = inhibition, hits mostly inhibitors;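 also: loss of luciferase light is scored as toxicity; potency is read from the fitted curve at half-maximal effect; % is scaled to controls: 0 for no effect and ±100 for the full control effect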
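1536-well qHTS counterscreen of the MLSMR; 200 cells/uL, 12 h pre-incubation, 23 nL cpd, 24 h at 37 deg C 5% CO2, luciferase detection reagent, 12 min RT, luminescence. Inhibition = undesired.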
RXFP1 antag = qHTS Assay for Antagonists of the Relaxin Receptor RXFP1; HEK293-RXFP1, relaxin-stimulated cAMP HTRF, 30 min; active compounds read low; AID 1259400, 2018; activity change, negative = inhibition, % at 57.5 µM; Relaxin receptor 1 (Homo sapiens), Q9HBX9; actives 0.59% (n = 350,000);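 active = activity change of -60% or lower, but not beyond a set lower limit; inconclusive = change between -60% and -40%, or beyond the set limit; inactive = change above -40%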; also: % is scaled to controls: 0 for no effect and ±100 for the full control effect
PTHR1 agonist = qHTS for PTHR1 Agonists: Primary Screen; HEK293 GP2 PTHR1 cells, GloSensor cAMP luminescence, 1 h; Potency, µM (doses to about 115 µM), inactives show top-dose activation, most hits filed as activators; actives 0.075% (n = 410,000); also: potency is read from the fitted curve at half-maximal effect; nearly all actives have a fitted effect of over 55% in size
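HEK-293-derived GP2 cells expressing PTHR1 and a GloSensor cAMP reporter, 3,000/well, plated overnight, given luciferin plus IBMX (each 0.5 mM as added) for 1 h at 37 °C, then compound for 1 h at 37 °C. Luminescence was read after 15 min at room temperature.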
TSHR antagonist = Antagonists of the Thyroid Stimulating Hormone Receptor: HTS campaign. Thyrotropin receptor (Homo sapiens), P16473. TSHR-expressing cells, TSH-stimulated cAMP HTRF, 2 h; active compounds read low. activity change, negative = inhibition, % at 11.5 µM. actives 0.2% (n = 330,000). AID 504810, 2011;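 active = activity change below a set negative limit, meaning inhibition stronger than a set level, cut at about -70% in these data; inconclusive = activity change between two set negative limits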; also: % is scaled to controls: 0 for no effect and ±100 for the full control effect
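TSHR-expressing cells were treated with compounds, then stimulated with TSH at EC80 (4nM final) for 2 hours at 37 deg C. Cellular cAMP was measured by HTRF competition between lysate cAMP and cAMP-d2 for a cryptate-labelled anti-cAMP antibody.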
NPSR antag = qHTS Assay for Antagonists of the Neuropeptide S Receptor: cAMP Signal Transduction; Q6W5P4; CHO-NPSR cells, cAMP TR-FRET, antagonist mode; Potency, µM (top dose mostly 38.3 µM), inactives show at the top dose activity change, negative = inhibition, actives largely listed as inhibitors; actives 1% (n = 220,000); also: potency is read from the fitted curve at half-maximal effect; % is scaled to controls: 0 for no effect and ±100 for the full control effect; nearly all actives have a fitted effect of over 50% in size
Target sequence (Q6W5P4 whole entry, looked up): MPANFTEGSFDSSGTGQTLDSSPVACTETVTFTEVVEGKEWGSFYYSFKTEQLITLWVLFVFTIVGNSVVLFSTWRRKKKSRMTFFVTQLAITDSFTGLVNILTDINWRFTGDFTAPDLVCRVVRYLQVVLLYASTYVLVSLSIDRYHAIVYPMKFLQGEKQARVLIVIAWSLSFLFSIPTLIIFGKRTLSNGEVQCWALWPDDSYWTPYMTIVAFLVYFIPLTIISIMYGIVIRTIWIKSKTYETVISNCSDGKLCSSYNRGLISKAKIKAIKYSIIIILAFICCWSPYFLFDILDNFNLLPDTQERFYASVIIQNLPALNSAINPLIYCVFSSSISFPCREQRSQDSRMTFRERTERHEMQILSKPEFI
RXFP1 agonist = qHTS Assay for Agonists of the Relaxin Receptor RXFP1; HEK293T-RXFP1 cAMP TR-FRET, 30 min; response scale: percent of porcine relaxin response, buffer zero; Potency, µM (doses to about 57.5 µM), inactives show at the highest dose activation, usual class: activators; actives 0.3% (n = 370,000); AID 2676, 2010; also: potency is read from the fitted curve at half-maximal effect; % is scaled to controls: 0 for no effect and ±100 for the full control effect; nearly all actives have a fitted effect of over 60% in size
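cAMP rise read by TR-FRET after 30 min, 37C compound exposure (up to 58 uM) in RXFP1-transfected HEK293 cells with Ro 20174 present. EC50 from Hill-equation fits, with 29 nM porcine relaxin as 100% and buffer as basal.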
Active calls of the source: *; i = inactive; ? = inconclusive; . = no result given; [ ] = another dose, or the depositor's remark. Unless noted, calls follow the shape of the dose curve; as a rule, active = well fitted curve in the direction sought with a large enough effect; inconclusive = small, poorly fitted or top-dose-only effect, or another doubt; inactive = no such curve, though single readings can be large; an effect the other way counts as inactive or inconclusive.

SMILES	GLP1R cytotox	RXFP1 antag	PTHR1 agonist	TSHR antagonist	NPSR antag	RXFP1 agonist
Cc1cc(N2CCN(C)CC2)nc2ccc(NC(=S)NCCCN3CCc4ccccc4C3)cc12	4.47µM*	-15.1	-22.4%	-1.7	-42.4%	-1.4%
Cc1ccc(Cl)cc1NC1=C/C(=N\S(=O)(=O)c2cccs2)c2ccccc2C1=O	?	9.6	-32.9%[57.5 µM]	-76.2*	?	0.6%
CCOC(=O)c1ccccc1NC(=O)Cn1c(=O)n(Cc2nc(-c3ccccc3)no2)c(=O)c2ccccc21	1.0%	-10.5	-46.8%	.	.	0.6%
COc1ccc2cc1Oc1cc3c(cc1OC)CC[N+](C)(C)[C@H]3Cc1ccc(cc1)Oc1c(OC)c(OC)cc3c1[C@@H](C2)[N+](C)(C)CC3	.	9.8	.	.	.	.
COc1ccc(NC(=O)CN(C)C(=O)CC2CCCC2)cc1	2.9%	-74.4*	-21.3%	4.0	.	-1.0%
O=C(N/N=C/c1cc2c3c(c1O)CCCN3CCC2)c1ccccc1O	14.2%	-76.2*	-31.4%	-22.6	-10.6%	2.1%
COc1ccccc1NC(=O)Cc1csc(NC(=S)Nc2ccc(C)cc2)n1	3.16µM*	-4.0	i	-28.8	-24.5%[46.1 µM]	3.3%
CNC(=O)c1nnsc1S(=O)c1ccc(Cl)cc1 (stereo not drawn)	?	?	-92.9%	-13.8	-45.1%	-1.4%
COc1ccc(-n2nc(CCC(=O)N(C)O)cc2-c2ccc(Cl)cc2)cc1	.	-22.0	.	.	.	.
c1ccc2[nH]ccc2c1	.	12.2	.	.	.	.
Oc1c(CN2CCc3ccccc3C2)cc(Cl)c2cccnc12	?	.	22.4µM*	7.9	6.31µM*	-1.9%
COc1cc(Br)cc(/C=N/NC(=O)Cc2ccc(C(F)(F)F)cc2[N+](=O)[O-])c1O	0.501µM*	-23.5	-0.3%	1.3	5.7%	1.0%
CCN(C(=O)CSc1nnnn1-c1ccc(Cl)cc1)C1CCS(=O)(=O)C1 (stereo not drawn)	-1.8%	-15.3	-10.8%	11.0	.	.
Cc1ccc(Nc2nc3nonc3nc2Nc2cccc(C(F)(F)F)c2)cc1Cl	?	?	-31.4%	.	.	-2.9%
COc1ccc(OC)c(S(=O)(=O)N/N=C\c2c[nH]c3ccccc23)c1	-1.9%	-12.7	-13.7%	-28.8	.	5.8%
CC1CN(c2ncc(/C=N/NC(=O)c3ccccc3O)s2)CC(C)O1 (stereo not drawn)	4.2%	-72.6*	i	-7.9	-27.0%	-0.9%
COc1cc(/C=C/C(=O)c2ccc(Cl)s2)cc(OC)c1O	?	7.4	-13.5%[57.5 µM]	-25.4	10µM*	-0.2%
CCC(C)NC(=O)c1ccc(-n2c(=S)[nH]c3ccccc3c2=O)cc1 (stereo not drawn)	5.6%[7.66 µM]	-104.7*	-2.7%	15.7	-11.2%	3.8%
CC(C)c1cnc2c(c1SCC(=O)Nc1cccc(F)c1)c(=O)n(C)c(=O)n2C	-4.5%	-17.8	-54.9%	.	.	-0.5%
C=C(C)C(=O)Oc1ccc(N=Nc2ccc(C)cc2)ccc1=O	?	-69.9*	-10.4%	.	.	.
COc1ccc(NC2=CC(=O)CC(c3ccccc3)C2)c(OC)c1 (stereo not drawn)	-10.4%	3.1	-49.3%[57.5 µM]	1.2	1.9%[46.1 µM]	3.4%
Cc1cc(-c2nn(-c3ccccc3)cc2/C=C2\SC(N)=NC2=O)ccc1OC(C)C	13.6%	.	i	2.6	-28.8%[46.1 µM]	1.2%
COC(=O)N/N=C/c1cccc(OCCSc2ccc(Cl)cc2)c1	-7.5%	-61.6*	-21.1%	-19.0	7.5%	2.3%
C/C(Cl)=C\Cn1c(O)c(N=NC(N)=S)c2ccccc21	1.58µM*	-9.4	-7.4%	-2.9	?	1.5%
O=C1CCC(c2ccccc2)c2ccccc21 (stereo not drawn)	-11.1%	-6.7	-7.8%	.	.	.
SMILES	GLP1R cytotox	RXFP1 antag	PTHR1 agonist	TSHR antagonist	NPSR antag	RXFP1 agonist
Cc1cn2c(=O)c(S(=O)(=O)Nc3ccc(N4CCOCC4)cc3)c(C)nc2s1	0.8%	-9.4	?	.	.	-0.2%
Cc1sccc1Br	.	13.1	.	.	.	.
CCOC(=O)C1=C(c2ccccc2)O/C(=C(\C(=O)OC)C(F)(F)F)S1	1.3%	-12.3	i	5.1	-16.7%[46.1 µM]	-0.1%
CN(C)CCCN(C(=O)c1ccc2c(c1)CCCC2)c1nc2ccc(Cl)cc2s1	-25.2%	-77.4*	-5.7%	0.8	?	0.8%
Nc1ccc(Br)c2cccnc12	2.0%[0.307 µM]	-64.9*	-43.1%	-11.5	-13.8%	2.2%
O=[N+]([O-])c1cc(CN2CCOCC2)c2cccnc2c1O	1.7%[7.66 µM]	-102.1*	i	11.7	-39.9%	0.1%
COc1ccc(NC(=O)C(NS(=O)(=O)c2cccs2)C(C)C)cc1Cl (stereo not drawn)	-6.0%	8.4	-6.2%	-4.4	.	0.0%
Cc1cccc(-n2c(SCC(=O)Nc3ccc(C)c(C)c3)nc3n[nH]c(C)c3c2=N)c1	0.2%	-9.9	i	.	.	-1.5%
CC(C)(C)c1cc(NC(=O)COC(=O)c2ccc(O)cc2O)n(-c2ccccc2)n1	5.6%	0.9	-43.1%	-10.3	.	0.1%
CCOC(=O)c1ccc(N2C(=O)c3[nH]nc(-c4ccc(OC)cc4)c3C2c2ccc(C)cc2)cc1 (stereo not drawn)	-9.0%	.	i	.	.	0.6%
CCOC(=O)c1cc(-c2cccs2)nc2c1c(C)nn2-c1ccccn1	3.55µM*	-6.2	-4.5%	6.8	-44.0%	6.1%
COC(=O)C(NC(=O)c1ccccc1)c1ccccc1 (stereo not drawn)	-2.5%	13.7	i	12.8	-2.1%[46.1 µM]	1.4%
CN1CCN(C(=O)C23CC4CC(C)(CC(C)(C4)C2)C3)CC1	5.2%	3.1	i	-5.8	-12.6%	0.8%
COC1=C(N)C(=O)c2nc(-c3nc(C(=O)O)c(C)c(-c4ccc(OC)c(OC)c4O)c3N)ccc2C1=O	?	.	-48.7%	-72.0*	3.4%	-1.1%
Cc1cccc(C(=O)NC(=S)NNC(=O)c2cccs2)c1	-4.0%	13.6	-23.2%	28.3	-25.9%	-0.6%
CC(C)Oc1ccc(C(=O)OC(C)C(=O)NC2CCCCC2C)cc1 (stereo not drawn)	-0.8%	-1.0	i	41.5	.	-2.2%
O=C(COC(=O)CNC(=O)c1ccccc1Cl)Nc1ccccc1Cl	.	.	-20.5%	1.8	.	1.8%
O=c1[nH]c(=S)[nH]c2nc(-c3ccccc3)cnc12	-12.3%	-8.4	-7.0%	.	.	.
CN1CCN(c2ccc(NC(=O)c3ccc([N+](=O)[O-])o3)cc2Cl)CC1	?	7.6	i	7.8	.	2.9%
COc1cccc2sc(N(CCN(C)C)C(=O)c3ccc4c(c3)CCCC4)nc12	?	-69.1*	-40.4%	-5.3	.	1.2%
